Measurements as given in PubChem BioAssay (NCI).
Compounds without any hit were thinned out: in the full panel of roughly 83,000, 20% have a hit.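 Compound tested at a single concentration for 48 hours in 96-well plates; a percent growth value below 10 was scored as active.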 A number with no mark means an inactive call. Calls of active or inactive are those of the source.

Assays:
Assay in all cases: NCI-60 one-dose screen, 48 h (100 = growth as untreated, 0 = no growth, -100 = all killed)
Conditions in all cases: 10 µM unless noted
DU-145 prostate = tested on: DU-145 prostate
K-562 leukemia = tested on: K-562 leukemia
MDA-MB-231 breast = tested on: MDA-MB-231 breast
RXF 393 renal = tested on: RXF 393 renal
SF-268 CNS = tested on: SF-268 CNS
SF-295 CNS = tested on: SF-295 CNS
SF-539 CNS = tested on: SF-539 CNS
UACC-257 melanoma = tested on: UACC-257 melanoma
M14 melanoma = tested on: M14 melanoma
HCT-15 colon = tested on: HCT-15 colon
HT29 colon = tested on: HT29 colon
SNB-75 CNS = tested on: SNB-75 CNS
SNB-19 CNS = tested on: SNB-19 CNS
U251 CNS = tested on: U251 CNS
PC-3 prostate = tested on: PC-3 prostate
SK-MEL-5 melanoma = tested on: SK-MEL-5 melanoma
UACC-62 melanoma = tested on: UACC-62 melanoma
SK-MEL-28 melanoma = tested on: SK-MEL-28 melanoma
LOX IMVI melanoma = tested on: LOX IMVI melanoma
MALME-3M melanoma = tested on: MALME-3M melanoma

| Compound | growth (DU-145 prostate) | growth (K-562 leukemia) | growth (MDA-MB-231 breast) | growth (RXF 393 renal) | growth (SF-268 CNS) | growth (SF-295 CNS) | growth (SF-539 CNS) | growth (UACC-257 melanoma) | growth (M14 melanoma) | growth (HCT-15 colon) | growth (HT29 colon) | growth (SNB-75 CNS) | growth (SNB-19 CNS) | growth (U251 CNS) | growth (PC-3 prostate) | growth (SK-MEL-5 melanoma) | growth (UACC-62 melanoma) | growth (SK-MEL-28 melanoma) | growth (LOX IMVI melanoma) | growth (MALME-3M melanoma) |
| --- | --- | --- | --- | --- | --- | --- | --- | --- | --- | --- | --- | --- | --- | --- | --- | --- | --- | --- | --- | --- |
| Fc1cccc(-c2[nH]nc3nc(Nc4cccnc4)sc23)c1 | 29.4% | 21% | 78.2% | 44.5% | 60.6% | 27.4% | 24% | 72.4% | 45.5% | 37.1% | 14.5% | 47.5% | 40.2% | 38.6% | 33.1% | 33% | 57.2% | 68.6% | – | – |
| C/C(=N\NC(=O)C(C)SC(C)C(=O)N/N=C(\C)c1cccnc1)c1cccnc1 (configuration not stated) | 111% | 91.9% | 109% | 130% | 108% | 116% | 104% | 113% | 111% | 102% | 94.1% | 89.7% | 110% | 110% | 101% | 98.4% | 101% | 113% | – | – |
| Cn1cc(-c2csc(-c3cn(C(=O)OC(C)(C)C)c4ccccc34)n2)c2cccnc21 | 92.7% | 23.3% | 65.4% | 80.1% | 81.6% | 48.2% | 71.4% | 82.9% | 54.8% | 52.4% | 13% | 57.7% | 83.3% | 61.7% | 48.5% | – | 62.1% | 79.2% | – | – |
| Cc1nn2c(-c3nc4cc(Cl)c(Cl)cc4[nH]3)c(-c3ccc(F)cc3)nc2s1 | 52.8% | 68% | -12.9% (active) | -5.06% (active) | 28% | – | 6.21% (active) | -21% (active) | 30.1% | 76.8% | 20% | -43.7% (active) | 25.7% | 10.6% | 24.6% | 31.9% | 15.9% | 22.9% | 19.5% | – |
| c1ccc2c(-c3nc(-c4c[nH]c5ncccc45)cs3)c[nH]c2c1 | 112% | 106% | 79.9% | 116% | 111% | 119% | 99.3% | 109% | 99.8% | 84.9% | 79.2% | 88.4% | 97.8% | 104% | 84.2% | 106% | 96.9% | 112% | – | – |
| N#CCCCCCn1c2ccccc2c2c3[nH]c(=O)[nH]c(=O)c3c3c4ccccc4n(CCCCCC#N)c3c21 | 54.7% | – | -7.94% (active) | 41.4% | 19.6% | 43.7% | -0.187% (active) | – | 66.8% | 86.6% | 27% | 26.3% | 55.6% | 28.9% | 64.3% | 28.6% | – | – | 31.9% | 33.7% |
| COC(=O)[C@]12CC[C@@H](C)[C@H](C)[C@@H]1C1=CC(=O)[C@@H]3[C@@]4(C)C[C@@H](OC(C)=O)[C@H](OC(C)=O)[C@@](C)(COC(C)=O)[C@@H]4C(=O)C[C@@]3(C)[C@]1(C)CC2 | 73% | – | 41.6% | 64.5% | 73.8% | 51.6% | 72.3% | – | 29.5% | 38.5% | 40.4% | 55.6% | 57% | 40.7% | 2.41% (active) | 20% | – | – | 50.8% | 44.6% |
| CCOc1ccc(NC(=O)c2ccccc2-c2ccccc2C(=O)O)cc1 | 106% | 90.2% | 107% | 114% | 105% | 115% | 117% | 112% | 113% | 106% | 107% | 91.3% | 98.8% | 112% | 101% | 106% | 99.2% | 109% | – | – |
| O=C(NC(Cc1cn(Cc2ccccc2)cn1)C(=O)O)OCC1c2ccccc2-c2ccccc21 (configuration not stated) | 113% | 88.8% | 133% | 117% | 107% | – | 94.6% | 99.1% | 99.8% | 104% | 98.1% | 92.3% | 109% | 101% | 100% | 103% | 112% | 104% | 97.8% | – |
